Experiment [1] can be described thus: Primary qHTS for Huh7 cytotoxicity: counterscreen for inhibitors of MERS-S pseudotyped particle cell entry (AID 1479147). As to activity change, negative = cytotoxicity: % is scaled to controls: 0 for no effect and ±100 for the full control effect. Conditions: outcome: dose series up to 57.1 µM unless noted.
The nature of experiment [2]: Primary qHTS for inhibitors of MERS-S pseudo-typed particle cell entry (AID 1479149). Also: nearly all actives have a fitted effect of over 60% in size. As to activity change, negative = inhibition: % is scaled to controls: 0 for no effect and ±100 for the full control effect. Conditions: outcome: dose series up to 57.1 µM unless noted. (In general: In qHTS, concentration-response curves come from the screen itself.)
Experiment [3] is described as follows: Primary qHTS for Vero E6 cytotoxicity: counterscreen for inhibitors of SARS-S pseudo-typed particle cell entry (AID 1479150). Also: potency is read from the fitted curve at half-maximal effect. As to activity change, negative = cytotoxicity: % is scaled to controls: 0 for no effect and ±100 for the full control effect. Conditions: outcome: dose series up to 57.1 µM unless noted.
Experiment [4] in a line: Cytotoxicity counterscreen for inhibitors of SARS-CoV-2 cell entry (AID 1645845). Also: nearly all actives have a fitted effect of over 50% in size. As to activity change, negative = cytotoxicity: % is scaled to controls: 0 for no effect and ±100 for the full control effect. Conditions: outcome: dose series up to 57.1 µM unless noted. In outline: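 Counterscreen run in the same HEK293-ACE2 line as the pseudotyped-particle entry assay, without particles. Viability after 48 h at 37 C was read as ATP luminescence, scaled between cell-containing and cell-free wells.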

Experiment [5] is described as follows: Primary qHTS to identify inhibitors of SARS-CoV-2 cell entry (AID 1645846). Also: nearly all actives have a fitted effect of over 45% in size. Also: potency is read from the fitted curve at half-maximal effect. Conditions: SARS-CoV-2 pseudovirus cell entry assay, luminescence; activity change, negative = inhibition: at 57.1 µM (top of the series) unless noted. In outline: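 HEK293 cells stably expressing human ACE2, pre-treated 1 h with compound, then infected with MLV particles pseudotyped with Wuhan-Hu-1 spike (C-terminal 19-aa truncation). Luciferase luminescence after 48 h at 37 °C, normalised to spike PP and bald PP.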

The nature of experiment [6]: VSVG counterscreen qHTS to identify inhibitors of SARS-CoV-2 cell entry (AID 1645847). Also: potency is read from the fitted curve at half-maximal effect; nearly all actives have a fitted effect of over 65% in size. A digest of the protocol: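 HEK293-ACE2 cells (Expi293F, human ACE2) pretreated 1 h with compound, then infected with MLV-based VSV-G pseudotyped particles for 48 h at 37 C; luciferase luminescence normalized to VSV-G PP and bald PP wells.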
Experiment [7] has as its target Glutathione peroxidase 1 (Homo sapiens) (UniProt P07203). In words: Primary qHTS Assay for Inhibitors of Recombinant Selenoprotein Glutathione Peroxidase 1 (GPX1) (AID 1845191; active = well fitted curve in the direction sought with a large enough effect; an effect the other way counts as inactive or inconclusive; also: % is scaled to controls: 0 for no effect and ±100 for the full control effect; nearly all actives have a fitted effect of over 65% in size). A digest of the protocol:
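GR-coupled readout: NADPH consumption tracked by fluorescence, ex 340/em 450 nm, at t=0 and after 15 min at RT. Final mix 10 nM GPX1, 1 mM GSH, 0.5 mM CHP, 0.5 mM NADPH, 100 nM GR, 0.01% BSA, following 30 min enzyme–compound preincubation.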

Experiment [8] deals with Phospholipid hydroperoxide glutathione peroxidase GPX4 (Homo sapiens) (UniProt P36969). Put plainly: Primary qHTS Assay for Inhibitors of Recombinant Selenoprotein Glutathione Peroxidase 4 (GPX4) (AID 1845192; active = well fitted curve in the direction sought with a large enough effect; an effect the other way counts as inactive or inconclusive; also: % is scaled to controls: 0 for no effect and ±100 for the full control effect; nearly all actives have a fitted effect of over 65% in size). In outline:
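Steps: GPX4 plus compound, 30 min RT; add GR/GSH/NADPH master mix; start with cumene hydroperoxide; read 340/450 nm fluorescence at 0 and 15 min. Finals were 200 nM GPX4, 1 mM GSH, 0.5 mM CHP, 0.5 mM NADPH, 100 nM GR.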

The nature of experiment [9]: S16 Schwann cell PMP22 intronic element firefly luciferase assay (AID 624032; active = well fitted curve in the direction sought with a large enough effect; an effect the other way counts as inactive or inconclusive; also: potency is read from the fitted curve at half-maximal effect; nearly all actives have a fitted effect of over 30% in size). In outline: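 Rat S16 Schwann cells stably carrying firefly luciferase driven by a PMP22 intronic element, in 10% FBS, treated 24 h at 37 C. ONE-Glo luminescence normalized to PTC124 control and DMSO (0%); curves classed by r2, magnitude and activity.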
A short description of experiment [10]: S16 Schwann cell PMP22 intronic element beta-lactamase assay (AID 624044). Also: potency is read from the fitted curve at half-maximal effect; nearly all actives have a fitted effect of over 15% in size. Conditions: S16 rat Schwann cells, PMP22 element beta-lactamase FRET, 24 h; ratio activity, negative = inhibition: at 38.3 µM (top of the series) unless noted. In outline: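 Beta-lactamase reporter under a PMP22 intronic regulatory element in stable S16 rat Schwann cells; 24 h compound exposure. 460 nm blue signal normalized between DMSO (0%) and potassium clavulanate, with 535 nm FRET tracking viability; curves classed by r2 and response.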

Values joined by “and” are separate entries in the source; they are usually repeats but may differ in a detail not shown here. Equal values may be shown once. Records with an inconclusive call do not appear. Active and inactive are the calls of the source. Unless noted, calls follow the shape of the full dose curve.

Chain of Phospholipid hydroperoxide glutathione peroxidase GPX4 (Homo sapiens) (P36969 whole entry, looked up): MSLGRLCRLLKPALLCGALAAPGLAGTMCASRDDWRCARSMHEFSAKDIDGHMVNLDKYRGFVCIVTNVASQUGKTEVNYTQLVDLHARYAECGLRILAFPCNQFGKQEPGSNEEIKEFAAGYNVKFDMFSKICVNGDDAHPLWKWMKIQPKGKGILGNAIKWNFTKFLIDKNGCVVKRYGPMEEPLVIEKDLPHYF
Chain of Glutathione peroxidase 1 (Homo sapiens) (P07203 whole entry, looked up): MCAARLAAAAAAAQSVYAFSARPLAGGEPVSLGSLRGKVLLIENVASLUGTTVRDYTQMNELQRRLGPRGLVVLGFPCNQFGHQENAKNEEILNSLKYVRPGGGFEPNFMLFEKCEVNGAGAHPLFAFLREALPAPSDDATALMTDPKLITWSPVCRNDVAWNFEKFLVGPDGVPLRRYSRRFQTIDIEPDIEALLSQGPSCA

`C/C(=C\c1csc(C)n1)[C@@H]1C[C@@H]2O[C@]2(C)CCC[C@H](C)[C@H](O)[C@@H](C)C(=O)C(C)(C)[C@@H](O)CC(=O)N1`: the Potency result in [1], in [2], in [3] and in experiment [4] was “inactive” in each case. Besides, the Potency in experiment [5] was 2.82 µM (active); in experiment [6], 0.152 µM (active).

Consider `CCCCCCO[C@@H](C)c1cccc(-c2csc(NC(=O)c3cc(Cl)c(/C=C(\C)C(=O)O)c(Cl)c3)n2)c1OC`, for which the Potency result in experiment [1], in experiment [2], in experiment [3] and in experiment [4] was “inactive” throughout. In [5], the activity change, negative = inhibition was -33.5%.

As to `O=C1N=C(N2CCOCC2)CN1c1ccc(Cl)cc1`, the Potency entry in experiment [1], in experiment [2], in experiment [3] and in experiment [4] was “inactive” each time. The activity change, negative = inhibition in experiment [5] was -29.2%.

Turning to `CCOc1cc(C(CS(C)(=O)=O)N2C(=O)c3cccc(NC(C)=O)c3C2=O)ccc1OC` (stereo not given), the Potency entry in experiment [1], in experiment [2], in experiment [3] and in experiment [4] was “inactive” throughout. For the same molecule, the activity change, negative = inhibition in experiment [5] is -21.8%.

For `O=C1CCC(=O)N1CO`, the Potency result in experiment [1], in experiment [2], in experiment [3], in experiment [4] and in experiment [5] was “inactive” in each case.

Take `CCCCC(C)(O)CC=C[C@H]1[C@H](O)CC(=O)[C@H]1CCCCCCC(=O)OC` (stereo not given in full): the Potency entry in experiment [1], in experiment [2], in [3], in experiment [4] and in [5] was “inactive” throughout.

On to `CC(C)OC(=O)[C@H](C)N[P@@](=O)(OC[C@H]1O[C@@H](n2ccc(=O)[nH]c2=O)[C@](C)(F)[C@@H]1O)Oc1ccccc1`, for which the Potency entry in [1], in experiment [2], in experiment [3] and in experiment [4] was “inactive” each time. Moreover, the activity change, negative = inhibition in experiment [5] was -25.3%.

As to `COc1c(O)cc2c(c1O)[C@H]1O[C@@H](CO)[C@H](O)[C@@H](O)[C@@H]1OC2=O`, the Potency entry in experiment [1], in experiment [2], in [3] and in [4] was “inactive” each time. The activity change, negative = inhibition in experiment [5] was -14.9%.

For `CS(=O)(=O)Nc1cc2occ(NC=O)c(=O)c2cc1Oc1ccccc1`, the Potency result in [1], in experiment [2], in experiment [3] and in experiment [4] was “inactive” throughout. Also, the activity change, negative = inhibition in [5] was -19.1% and -29.3%.

With `CCC(=O)O[C@H]1CC[C@H]2[C@@H]3CC[C@H]4CC(=O)[C@H](C)C[C@]4(C)[C@H]3CC[C@]12C`, the Potency result in experiment [1], in experiment [2], in [3], in [4], in [7] and in experiment [8] was “inactive” throughout. Moreover, the activity change, negative = inhibition in experiment [5] was -28.3%.

With `CC(C)(C)CC(C)(C)c1cc(Cc2cc(C(C)(C)CC(C)(C)C)cc(-n3nc4ccccc4n3)c2O)c(O)c(-n2nc3ccccc3n2)c1`, the values for the activity change, negative = cytotoxicity in experiment [1] and in experiment [3] were 1.83% [at 5.34 µM] (inactive) and -1.1% [at 5.34 µM] (inactive), respectively. The outcome in experiment [2] is “inactive [at 5.34 µM]”; in experiment [4], “inactive [at 5.25 µM]”. Moreover, in experiment [5], the activity change, negative = inhibition is -28.1% [at 5.25 µM].

Consider `CC(C)n1c(/C=C/[C@H](O)C[C@H](O)CC(=O)O)c(-c2ccc(F)cc2)c2ccccc21`, for which the Potency was 11.4 µM (active) in experiment [9], 14.1 µM (active) in experiment [10] and 8.91 µM (active) in experiment [3]. Moreover, the Potency result in experiment [1], in [2], in experiment [4] and in [5] was “inactive” throughout.

The values above are taken from PubChem BioAssay (NCATS).
